# From PubChem
# Shown is part of a subset that was picked to be rich in hits.
# Tg IFNy HTS: blocks Toxoplasma gondii growth in the presence of IFN-gamma; Toxoplasma gondii growth in IFN-gamma-treated host cells; active compounds read low; activity change, negative = inhibition, % (concentration not given with the values); 69,000 compounds, 3.8% hits; in the data active = activity change below about -70%, passing the limit was not always enough;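 also: host cells are HeLa cells infected with Toxoplasma gondii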
# * hit, by the source's call; ! = not active in a repeat.
SMILES,Tg IFNy HTS
O=c1n(CCCn2cccc2)nc(C2CCNCC2)n1-c1ccccc1,-7.5
Cc1ccc(S(=O)(=O)N2CCC3(CC(C(=O)NCC(C)C)=NO3)C2)cc1 (stereo not given),0.0
Cc1nc(C(F)(F)F)ccc1C(=O)Sc1ccc(F)cc1,-1.1
COc1ccc(CC(=O)NCCc2csc(-c3cccc(F)c3)n2)cc1OC,58.5
Cc1cccc(C(=O)N2CCc3c([nH]c4ccccc34)C2c2ccc(Cl)cc2)c1 (stereo not given),-104.2*
NC(=O)C1(N2CCOCC2)CCN(CC(=O)N2CCN(c3ccccn3)CC2)CC1,3.3
CCCC(=O)N1CCCC1c1ncc(C(=O)Nc2ccccc2OC)c(C)n1 (stereo not given),-7.9
CCN(CC)C(=O)CN1CCC(Cc2cc(NC3CCCC3)nc(C)n2)CC1,-17.1
Cc1ccc(NC(=O)CC(=O)N2CCCCCCCC2)c(C)c1,13.7
COc1ccc(OC)c(S(=O)(=O)Oc2ccccn2)c1,30.0
Cc1cc(N2CCCN(Cc3ccc(OC(F)F)cc3)CC2)ccn1,-29.3
CCCSc1ncccc1C(=O)Nc1c(-c2ccccc2)noc1C,25.3
O=c1ccc2cc(S(=O)(=O)NCC3CCN(Cc4ccccc4F)CC3)ccc2[nH]1,-10.9
CC1CN(c2ncc(C(=O)OCc3ccccc3)c(C(F)(F)F)n2)CC(C)O1 (stereo not given),-116.0*
CCCN1C(=O)CCc2cc(NC(=O)c3cc(Cl)ccc3OC)ccc21,-92.5*
O=C(c1ccccc1)N1CCN(C(=O)c2ccccc2)CC1,-9.7
COc1ccc2c(c1)NC1(CCN(C(=O)Nc3ccc(Br)c(C)c3)CC1)c1cccn1-2,66.4
O=C(NCc1nc(-c2ccncc2)n[nH]1)c1cccs1,-93.9*
CCOc1ccc(-c2nc(Cn3nnc(C(=O)Nc4cc(C)cc(C)c4)c3C)c(C)o2)cc1OC,-0.5
COCCN1CC(C(=O)N(C)Cc2csc(C)n2)CC1=O (stereo not given),10.4
C=CCn1c(=O)c(C(=O)NCCc2ccc(OC)c(OC)c2)c(O)c2ccccc21,390.4
O=C(NCCCc1ccccc1)c1nc(Nc2ccccc2)c2ccccc2n1,-45.6
COc1cccc(-c2nc3c(s2)CN(C(=O)Nc2ccc(OC)c(OC)c2)CC3)c1,19.0
Cc1cccc(-c2nnc(-c3nc(NC(C)c4ccccc4)c4ccccc4n3)o2)c1 (stereo not given),-93.8*
Cc1ccc(-n2ncc3c(-n4nc(C)cc4NC(=O)CCC4CCCC4)ncnc32)c(C)c1,-30.8
SMILES,Tg IFNy HTS
CCN(CC)Cc1cccc(C(=O)Nc2ccccc2CO)c1,4.2
CCCCc1nc(Cl)c(CN2CCOC(CN)C2)[nH]1 (stereo not given),9.4
OC1(CNc2ncc(F)cn2)CCCNCC1 (stereo not given),2.2
CSc1ncccc1C(=O)Nc1ccc2c(c1)CCC(=O)N2C,65.3
O=C(O)[C@H]1C[C@H](C(=O)NCc2ccccn2)CN(C2Cc3ccccc3C2)C1,2.0
O=C(NC[C@@]12COC[C@@H]1CN(Cc1nccs1)C2)c1ccco1,-46.6
Cc1nc(N2CCCC2)nc2c1CCN(c1ncc(F)cn1)CC2,-85.8*
O=C(COC(=O)c1cc(S(=O)(=O)N2CCCCCC2)cs1)c1ccccc1,29.7
O=C(CN1C(=O)CCc2cc(S(=O)(=O)N3CCCC3)ccc21)NCCc1ccccc1,-3.1
COc1ccccc1-c1ccc2c(c1)[C@H]1[C@H](CCN1S(=O)(=O)c1ccc(C)cc1)[C@@H](CO)N2,-63.3
COC(=O)c1cc2n(n1)CCN(C(=O)c1cnc(CN3CCCC3)s1)C2,-7.2
c1cncc(COCC2CNCc3nccn3C2)c1 (stereo not given),-81.8*
CCCN1CCC(c2cc3c(ncn3C)c(N3CCCC3)n2)CC1,-16.5
C=CCOCC1NCCc2ncn(C(C)C)c21 (stereo not given),16.0
COC[C@@]12CCO[C@H]1CCN(C(=O)COc1ccc(C)cc1)C2,5.6
OCC1(CCc2ccccc2)CCN(c2nccc(N3CCC(O)C3)n2)CC1 (stereo not given),-13.0
CC(C)CN1C[C@@H]2CN(C(=O)[C@H]3CCCO3)C[C@H]2C1=O,-0.4
COc1ccc(CN2C[C@H]3[C@@H](C(=O)NC4CCC4)CCS(=O)(=O)[C@H]3C2)cc1,136.8
COCC1(C(=O)N(C)Cc2nc3ccc(C)cc3[nH]2)CCC1,-3.1
CN1C(=O)CCc2cc(NS(=O)(=O)c3ccc(Cl)c(Cl)c3)ccc21,-87.4*
O=C(c1ccccc1)N1CCC[C@@]2(C(=O)N3CCOCC3)CN(c3ccccn3)C[C@H]2C1,-49.2
CNC(=O)[C@@H]1CC2CN(S(=O)(=O)c3ccccc3)CC2N1C(C)=O (stereo not given in full),31.0
CC(C)CNC(=O)C1=NOC2(CCN(Cc3ccc(C(C)C)cc3)C2)C1 (stereo not given),-82.4*
Cc1cc(NC(=O)CNC2CCN(Cc3ccccn3)CC2)ccc1Cl,-29.9
O=C1CC2C(CCN2Cc2cccc(F)c2)N1CCN1CCOCC1 (stereo not given),-50.7
SMILES,Tg IFNy HTS
Cc1ccc(NC(=O)C(=O)NCCc2sc(-c3ccc(F)cc3)nc2C)cc1Cl,57.0
O=C(c1ccccc1)n1ccc(-c2cccs2)n1,-22.9
Cc1nc2c(nc(SCc3nc(-c4cccc(Cl)c4)oc3C)n2C)c(=O)[nH]1,-2.8
Cc1cccc(-c2nc(Cn3nnc(C(=O)NCc4cccc(Cl)c4)c3C)c(C)o2)c1,-96.9*
CCOc1ncccc1-c1ccc(C)nc1N,-90.0*
COc1ccc(Cn2ccc3ccc(C(=O)NO)cc32)cc1,-0.1
COc1cc(C(=O)N2CCc3c(nc[nH]c3=O)C2)c2ccccc2n1,1.2
CN1C(=O)CCc2cc(NS(=O)(=O)c3cccc(Cl)c3)ccc21,-12.4
Cc1ccc(Nc2nc(C(=O)Nc3ccc(Cl)cc3)nc3ccccc23)cc1,43.6
O=C(O)CCC(=O)N1CC2(CCN(C(=O)c3cccnc3)C2)C1,6.4
CCN(CC)S(=O)(=O)c1ccc2c(c1)N(Cc1nc(-c3ccccc3)oc1C)C(=O)CS2,-79.5*
COc1cccc(CN2CCC3(CC2)CCN(C(=O)C2CC=CC2)C3)c1,-10.0
Cc1csc(CN2CCOc3c(O)cc(-c4ccc(C)s4)cc3C2)n1,-6.5
Cc1ccc(-n2ncc3c(-n4nc(C)cc4NC(=O)C4CCCC4)ncnc32)c(C)c1,-105.9*
COCCOCC(=O)N1CCCn2nc(-c3nc4ccccc4n3C)cc2C1,83.5
O=C(Nc1cc(F)cc(F)c1)N1CCCC2(C1)Nc1cccnc1NC2=NC1CCCC1 (stereo not given),-86.4*
Cc1cc(C)cc(C(=O)N2CCc3c(CNc4ncccn4)nn(C)c3C2)c1,12.6
S=c1sc2ccccc2n1CCn1c(=S)sc2ccccc21,23.4
CN1CC[C@@H](c2c(O)cc(O)c3c(=O)cc(-c4ccccc4Cl)oc23)[C@@H]1CO,-74.3*
CC(=O)CC/C=C(\C)CC/C=C(\C)CC/C=C(\C)CCC=C(C)C,-77.2*
COc1cccc2c1C(=O)c1c(O)c3c(c(O)c1C2=O)C[C@@](O)(C(C)=O)C[C@@H]3O[C@H]1C[C@H](N)[C@H](O)[C@H](C)O1,-71.7*!
COc1cccc(CNC(=O)Cn2ncc3c(N4CCC(C)CC4)ncnc32)c1,-99.9*
COc1cc(C(=O)Nc2ccc(-c3nc(-c4ccccc4)co3)cc2)cc(OC)c1OC,-20.1
COc1ccc(NC(=O)c2c(O)c3cccnc3n(-c3ccc(F)cc3)c2=O)cc1F,131.7
CC(=O)N[C@H]1c2ccccc2[C@H]2CN(C(=O)c3cnccn3)C[C@H]21,-0.9
